Assay [1] relates to TRPC4 beta (transient receptor potential cation channel C4), mouse. Nature of the assay: TRPC4 cation channel opening, retest – cell-based, Fluo4 calcium, HEK293 TRPC4beta/mu-opioid, duplicates, 10 µM, confirmation (AID 2426;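 active means fluorescence ratio normalized to control raised more than 50% in primary screen plus both repeat runs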). Conditions: Fluo4 calcium fluorescence, at 10 µM; hits give high values.
Assay [2] deals with transient receptor potential cation channel C4 beta (TRPC4), mouse. Nature of the assay: TRPC4 cation channel opening, second retest – cell-based, second round, Fluo4, HEK293 TRPC4beta/mu-opioid, 1 µM, confirmation (AID 2461;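 active means primary screen active and over 50% activation in each of two duplicate runs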). Conditions: Fluo4 calcium fluorescence, at 1 µM; hits give high values.
Assay [3] concerns TRPC4 (transient receptor potential cation channel C4 beta), mouse. Nature of the assay: potentiation of DAMGO EC20 TRPC4 response – cell-based, second round, Fluo-4, HEK293 TRPC4beta/mu-opioid, 1 µM, confirmation (AID 2554;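 active means primary screen hit whose fluorescence ratio, in both repeats, exceeds the weak agonist control mean by 3 SD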). The following applies: DAMGO EC20, Fluo-4 calcium flux, at 1 µM; hits give high values. Background: Calcium flux is commonly read through the fluorescence of an indicator in the cells.

For assay [4], the system named is TRPC4 beta (transient receptor potential cation channel C4), mouse. Nature of the assay: potentiation of DAMGO EC20 TRPC4 response – cell-based, Fluo-4, HEK293 TRPC4beta/mu-opioid, confirmation (AID 2555;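 active means primary screen hit whose calcium fluorescence ratio, in both repeats, exceeds the weak agonist control mean by 3 SD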). Conditions: DAMGO EC20, Fluo-4 calcium flux, at 10 µM; hits give high values.
In assay [5] the target is Short transient receptor potential channel 4 (Mus musculus) (UniProt Q9QUQ5). Nature of the assay: blockers of DAMGO-evoked TRPC4 calcium flux – cell-based, Fluo4, HEK293 TRPC4beta/mu-opioid, confirmation (AID 2636;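 active means calcium signal cut by more than 3 SD below the full-agonist control yet still positive, in both repeats and the earlier primary screen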). The following applies: at 10 µM; hits give high values.
Sequence of Short transient receptor potential channel 4 (Mus musculus) (Q9QUQ5 whole entry, looked up): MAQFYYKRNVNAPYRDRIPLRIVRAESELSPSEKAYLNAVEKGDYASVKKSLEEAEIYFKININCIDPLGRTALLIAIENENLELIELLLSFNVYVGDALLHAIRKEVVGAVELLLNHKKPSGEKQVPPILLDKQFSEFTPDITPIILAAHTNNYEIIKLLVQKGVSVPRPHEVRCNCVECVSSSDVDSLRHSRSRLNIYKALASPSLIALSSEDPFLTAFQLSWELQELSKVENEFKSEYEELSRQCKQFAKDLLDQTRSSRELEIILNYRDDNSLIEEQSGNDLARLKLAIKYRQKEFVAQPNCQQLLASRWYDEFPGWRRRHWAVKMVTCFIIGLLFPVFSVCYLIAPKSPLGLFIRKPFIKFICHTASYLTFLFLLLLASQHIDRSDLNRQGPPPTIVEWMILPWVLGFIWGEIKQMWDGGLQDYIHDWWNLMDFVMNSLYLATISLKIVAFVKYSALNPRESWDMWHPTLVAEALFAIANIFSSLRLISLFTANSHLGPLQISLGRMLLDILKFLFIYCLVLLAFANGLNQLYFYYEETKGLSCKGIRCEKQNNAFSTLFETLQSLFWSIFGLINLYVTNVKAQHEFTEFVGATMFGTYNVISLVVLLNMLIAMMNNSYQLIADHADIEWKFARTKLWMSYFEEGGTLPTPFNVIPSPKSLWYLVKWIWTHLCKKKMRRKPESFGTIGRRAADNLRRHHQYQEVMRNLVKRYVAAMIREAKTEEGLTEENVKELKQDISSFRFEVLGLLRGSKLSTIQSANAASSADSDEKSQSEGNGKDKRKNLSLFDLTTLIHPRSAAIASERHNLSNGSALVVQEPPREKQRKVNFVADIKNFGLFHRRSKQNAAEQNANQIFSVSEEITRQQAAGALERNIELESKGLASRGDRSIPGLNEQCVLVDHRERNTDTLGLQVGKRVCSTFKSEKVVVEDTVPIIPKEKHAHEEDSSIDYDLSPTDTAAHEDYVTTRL
Assay [6] shares this target. Nature of the assay: blockers of DAMGO-evoked TRPC4 calcium flux – cell-based, second round, Fluo4, HEK293 TRPC4beta/mu-opioid, 1 µM, confirmation (AID 2637;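 active means calcium signal ratio cut to more than 3 SD under the fully stimulated control mean yet still positive, in both repeats and the primary screen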). The following applies: at 1 µM; hits give high values.
Assay [7] shares this target. Nature of the assay: calcium entry via TRPC4 opening agents – cell-based, HEK293 TRPC4/mu-opioid, Fluo-4 calcium, dose response (AID 434937;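 active means primary screen activator hit with a dose response curve and TRPC4 channel activation at any tested dose; inactive means no activation, no dose response, or not a primary hit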).
The target is the same in assay [8]. Nature of the assay: potentiation of DAMGO-evoked TRPC4 calcium signal – cell-based, HEK293 TRPC4/mu-opioid, Fluo-4 calcium, EC20 DAMGO, dose response (AID 434941;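 active means earlier screen potentiator hit that boosts the TRPC4 ion channel at some dose, with a dose response; inactive means no potentiation, no dose response, or not a prior hit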;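 further: calcium entry triggered by an EC20 dose of DAMGO at the co-expressed mu-opioid receptor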).
Assay [9] shares this target. Nature of the assay: block of DAMGO-driven TRPC4 calcium entry – cell-based, HEK293 TRPC4/mu-opioid, Fluo-4 calcium, dose response (AID 434942;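 active means primary screen inhibitor hit that blocks the TRPC4 channel at some tested dose, yielding a dose curve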).
The target of assay [10] is Short transient receptor potential channel 6 (Mus musculus) (UniProt Q61143). Nature of the assay: TRPC6 blockade by TRPC4 inhibitor hits – cell-based, HEK293, membrane potential dye, duplicate, selectivity assay for TRPC4 inhibitor project, confirmation (AID 434948;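 active means active in primary screen and both duplicates, each dropping signal beyond three positive-control SD with fluorescence still positive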). Conditions: HEK293 TRPC6, membrane potential dye fluorescence, at 10 µM; inhibition: hits give high values, stimulated with maximal-effect acetylcholine unless noted; outcome: stimulated with maximal-effect acetylcholine unless noted.
Sequence of Short transient receptor potential channel 6 (Mus musculus) (Q61143 whole entry, looked up): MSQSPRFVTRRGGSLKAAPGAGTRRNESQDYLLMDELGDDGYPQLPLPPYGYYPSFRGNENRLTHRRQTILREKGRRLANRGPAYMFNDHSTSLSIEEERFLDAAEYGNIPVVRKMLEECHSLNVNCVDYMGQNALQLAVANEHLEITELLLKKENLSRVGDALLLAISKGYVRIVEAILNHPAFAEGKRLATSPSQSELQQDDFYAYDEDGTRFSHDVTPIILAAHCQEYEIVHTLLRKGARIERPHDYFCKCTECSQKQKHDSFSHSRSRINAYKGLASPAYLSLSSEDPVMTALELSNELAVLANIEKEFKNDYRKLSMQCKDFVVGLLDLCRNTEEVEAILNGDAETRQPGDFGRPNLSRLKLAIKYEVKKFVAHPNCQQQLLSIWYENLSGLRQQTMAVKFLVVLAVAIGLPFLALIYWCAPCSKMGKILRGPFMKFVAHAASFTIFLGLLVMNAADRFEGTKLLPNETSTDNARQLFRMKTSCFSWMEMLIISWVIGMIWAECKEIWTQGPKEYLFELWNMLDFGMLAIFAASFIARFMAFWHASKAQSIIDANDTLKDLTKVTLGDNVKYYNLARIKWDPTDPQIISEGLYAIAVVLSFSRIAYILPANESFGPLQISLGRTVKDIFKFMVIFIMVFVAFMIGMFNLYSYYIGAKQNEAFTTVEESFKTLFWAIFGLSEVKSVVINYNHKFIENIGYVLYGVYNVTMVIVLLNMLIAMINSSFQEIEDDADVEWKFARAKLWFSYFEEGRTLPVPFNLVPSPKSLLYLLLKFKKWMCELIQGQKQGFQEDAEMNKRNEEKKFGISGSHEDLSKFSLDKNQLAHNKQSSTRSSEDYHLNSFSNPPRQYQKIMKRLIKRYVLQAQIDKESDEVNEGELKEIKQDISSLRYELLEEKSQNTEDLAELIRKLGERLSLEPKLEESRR

The target is the same in assay [11]. Nature of the assay: TRPC6 opening by TRPC4 activator hits – cell-based, HEK293, membrane potential dye, duplicate, selectivity assay for TRPC4 activator project, confirmation (AID 434950;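 active means membrane potential signal rise above negative control mean plus 3 SD in both duplicates, also active in the earlier TRPC4 screen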;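 on activation: 0% = buffer only wells and 100% = acetylcholine maximal-effect wells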). The following applies: HEK293 TRPC6, membrane potential fluorescence, at 10 µM; activation: hits give high values; outcome: activation.
Assay [12] has the same target. Nature of the assay: positive modulators of mouse TRPC6 channel – HEK293 cells, membrane potential dye, duplicate, selectivity assay for TRPC4 potentiator project, confirmation (AID 434952;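 active means compound raising the membrane signal above positive-control mean plus 3 SD in both repeats, and a primary screen hit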). Conditions: HEK293 TRPC6, membrane potential dye fluorescence, at 10 µM; maximal acetylcholine added after compound unless noted.
The target in assay [13] is Short transient receptor potential channel 4 (Mus musculus) (UniProt Q9QUQ5). Nature of the assay: calcium flux activators in TRPC4/5HT1a cells, counter-screen for TRPC4 activator project, cell-based, second counter screen, HEK293 TRPC4/5HT1a, Fluo-4 (AID 434977). The following applies: Fluo-4 calcium flux, at 10 µM; hits give high values.
A short description of assay [14]: serotonin-gated TRPC4 signal block – cell-based, second counter screen, HEK293 TRPC4/5HT1a, Fluo-4, counter-screen for TRPC4 inhibitor project, confirmation (AID 434978;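 active means primary screen active whose calcium signal fell more than 3 SD beyond the full-serotonin control mean in both duplicate plates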;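 further: serotonin given first at submaximal then at maximal dose after compound preincubation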). The following applies: Fluo-4 calcium flux, at 10 µM; inhibition: hits give high values, serotonin added to trigger calcium flux unless noted; outcome: serotonin added to trigger calcium flux unless noted.

Assay [15] concerns TRPC4 (mouse), co-expressed with 5HT1a in HEK293. Nature of the assay: enhancement of serotonin-evoked TRPC4 response – cell-based, second counter screen, HEK293 TRPC4/5HT1a, Fluo-4, counter-screen for TRPC4 potentiator project, confirmation (AID 434979;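 active means signal rise over 3 SD above mean of control wells given weak agonist, in both repeats and first screen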). The following applies: Fluo-4 calcium flux, at 10 µM; outcome: serotonin added at its EC20 dose unless noted; potentiation: hits give high values, serotonin added at its EC20 dose unless noted.

The nature of assay [16]: nonspecific calcium rise without TRPC4 – cell-based, HEK293 mu-opioid receptor line, counter-screen for TRPC4 activator project, confirmation (AID 449723;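 active means hit in primary screen, with calcium signal over 5 SD above buffer well mean in both duplicates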;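 further: counter screen cells carry the mu-opioid receptor alone and lack TRPC4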). Conditions: HEK293 mu-opioid cells, Fluo-4 calcium fluorescence, at 10 µM; hits give high values.
Assay [17] is described as follows: nonspecific potentiation of DAMGO calcium response – cell-based, HEK293 mu-opioid receptor line, counter-screen for TRPC4 allosteric potentiator project, confirmation (AID 449724;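 active means calcium signal rise more than 3 SD above the low-dose agonist control mean, in both duplicate plates and the primary screen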;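 further: HEK293 cells carrying mu-opioid receptor only with no TRPC4 channel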). Conditions: HEK293 mu-opioid receptor cells, Fluo-4 calcium flux, at 10 µM; compound added before EC20 DAMGO stimulus unless noted. For orientation: The purpose of a counterscreen is to sort out artefacts and off-target activity.

Assay [18] deals with Inward rectifier potassium channel 2 (Mus musculus) (UniProt P35561). Nature of the assay: inhibition of Kir2.1 inward rectifier potassium flux – cell-based, FluxOR thallium flux, duplicate, confirmation (AID 2032;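 active means Primary-screen hit whose thallium flux fell at least 3 control SD below untreated wells in both duplicates, with normal baseline fluorescence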;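 further: 0% = blank wells without stimulus and 100% = stimulated no-compound controls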). The following applies: Kir2.1-expressing cells, FluxOR thallium flux fluorescence, at 10 µM; hits give low values.
Sequence of Inward rectifier potassium channel 2 (Mus musculus) (P35561 whole entry, looked up): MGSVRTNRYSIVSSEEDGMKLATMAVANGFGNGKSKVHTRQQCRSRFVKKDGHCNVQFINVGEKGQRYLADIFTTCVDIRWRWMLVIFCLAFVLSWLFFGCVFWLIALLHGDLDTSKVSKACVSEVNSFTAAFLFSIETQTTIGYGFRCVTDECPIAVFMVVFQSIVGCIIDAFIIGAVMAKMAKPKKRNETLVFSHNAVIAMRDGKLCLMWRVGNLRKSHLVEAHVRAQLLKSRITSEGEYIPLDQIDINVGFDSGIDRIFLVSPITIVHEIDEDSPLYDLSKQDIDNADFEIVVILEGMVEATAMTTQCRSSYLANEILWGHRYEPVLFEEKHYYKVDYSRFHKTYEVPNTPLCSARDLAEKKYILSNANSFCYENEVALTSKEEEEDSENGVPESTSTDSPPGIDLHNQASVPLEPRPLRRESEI
A short description of assay [19]: parental HEK293 cell activity, no Kir2.1 – FluxOR thallium flux, duplicate, single concentration, counter-screen for Kir2.1 inhibitor project, confirmation (AID 2105;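 active means dye signal at least 3 control SD above or below untreated wells in both duplicates, raw fluorescence within 3, either direction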). The following applies: parental HEK293 cells, FluxOR thallium flux fluorescence, at 10 µM; 0% = unstimulated blank wells.
Assay [20] addresses Short transient receptor potential channel 6 (Mus musculus) (UniProt Q61143). Nature of the assay: blockers of TRPC6 cation channel activity – HEK293 cells, membrane potential dye, duplicate, confirmation (AID 488960;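 active means fluorescence ratio falls more than 5 SD below the full-stimulation control mean, in both duplicate runs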). The following applies: ACh-evoked depolarization, at 10 µM; hits give high values.

For some of these results: Potency and affinity values are given separately. The list shows a part of the results. Calls of active or inactive are those of the source.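 How the source made its calls, unless noted: active means calcium signal rise above buffer-control mean plus 5 SD in both duplicates, and also a hit in the primary screen; inactive means the rest.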

A word on the inhibition: it is the change of the read-out against control, counted positive when it falls.

As to `Clc1ccc2c(c1)C(c1ccccc1Cl)=NCc1nnc(N3CCN(CCOc4ccccc4)CC3)n1-2`, the outcome in [1], in assay [2], in [3], in assay [5], in [6] and in assay [7] was inactive. Besides, the outcome in assay [8], in assay [9], in assay [10], in assay [11], in [12] and in assay [13] was inactive. The outcome in assay [14], in [16] and in [17] was inactive. The potentiation in [4] is 9% (active); in assay [15], 13.8% (active).

Take `C=CCOC(=O)C1=C(C)OC(N)=C(C#N)[C@@]12C(=O)N(CC(N)=O)c1ccccc12`: the outcome in assay [1], in assay [2], in [3], in [5], in [6] and in assay [7] was inactive. Also, the outcome in assay [8], in assay [9], in assay [10], in assay [11], in assay [12] and in [13] was inactive. For the same molecule, the outcome in assay [14], in assay [16] and in assay [17] was inactive. Also, the potentiation in assay [4] is 26% (active); in assay [15], 7.13% (active).

Regarding `C#CCN1C(=O)C2(C(C#N)=C(N)OC(C)=C2C(=O)OCc2ccccc2)c2ccccc21` (stereo unspecified), the outcome in assay [1], in [2], in assay [3], in assay [5], in [6] and in assay [7] was inactive. Further, the outcome in assay [8], in [9], in assay [10], in [11], in assay [12] and in assay [13] was inactive. In addition, the result in assay [14], in assay [16] and in [17] was inactive. Moreover, the potentiation in assay [4] was 11% (active); in assay [15], 28.9% (active).

`CC(C)CNc1c2c(nc3ccccc13)CCC2`: the outcome in assay [1], in assay [2], in assay [3], in assay [4], in [5] and in assay [6] was inactive. Moreover, the outcome in assay [7], in assay [8], in [9], in [10], in [11] and in assay [12] was inactive. For the same molecule, the result in assay [13], in assay [14], in assay [15], in [16] and in [17] was inactive.

On to `CCc1ccc(OCCCN=C(C)c2c(O)n(C)c(=O)n(C)c2=O)cc1`, for which the outcome in assay [1], in [2], in assay [3], in [4], in assay [5] and in [6] was inactive. Moreover, the result in assay [7], in assay [8], in assay [9], in [11], in [13] and in [16] was inactive. Further, the outcome in assay [10], in assay [12], in [14] and in [17] was “inactive [setting not given]” in each case. The potentiation in [15] is 13.7% [hits give high values] (active).

On to `COc1ccc(Br)cc1CNCCc1cccc(Cl)c1`, for which the Tl flux remaining, % of negative control (hits give low values) in assay [18] was 15.5% (active). In addition, the outcome in [19] was inactive.

Consider `COC(=O)C1=C(c2cc3ccccc3s2)C[C@@H]2CC[C@H]1N2C(=O)NCCO`, for which the result in [1], in assay [2], in assay [3], in assay [4], in [5] and in [6] was inactive. Besides, the result in [7], in [8], in assay [9], in assay [10], in assay [12] and in assay [13] was inactive. The outcome in [14], in assay [15], in assay [16] and in assay [17] was inactive. Moreover, the activation in assay [11] was 27% (active).

For `CN(CCOc1ccc(C=C2C(=O)NC(=O)NC2=O)cc1)c1ccccn1`, the result in assay [1], in [2], in assay [3], in [4], in assay [6] and in assay [7] was inactive. The result in assay [8], in [9], in [11], in assay [13] and in assay [16] was inactive. The inhibition in [5] was 61% (active). Besides, the outcome in assay [10], in assay [12], in [14], in assay [15] and in assay [17] was “inactive [setting not given]” throughout.

For `Nc1c([N+](=O)[O-])cc(F)c(N2CCNCC2)c1Br`, the outcome in assay [1], in assay [2], in [3], in assay [4], in assay [5] and in [6] was inactive. The result in assay [7], in [8], in assay [9], in assay [10], in assay [11] and in [12] was inactive. Moreover, the outcome in [13], in assay [14], in assay [16] and in [17] was inactive. In addition, the potentiation in assay [15] is 22.5% (active).

As for `Cc1ccccc1CN1CCNCC1`, the result in [1], in [2], in [3], in [4], in assay [5] and in [6] was inactive. The outcome in assay [7], in assay [8], in assay [9], in assay [11], in assay [13] and in assay [16] was inactive. The outcome in assay [10], in assay [12], in assay [14], in assay [15] and in assay [17] was “inactive [setting not given]” throughout.

As for `FC(F)(F)c1ccc(CN2CCNCC2)cc1`, the result in assay [1], in [2], in assay [5], in assay [6], in assay [7] and in [8] was inactive. The outcome in assay [9], in assay [11], in assay [13] and in assay [16] was inactive. Also, the potentiation is 26% (active) in [3], 22% (active) in assay [4] and 25.6% [hits give high values] (active) in assay [15]. Further, the outcome in assay [10], in assay [12], in assay [14] and in [17] was “inactive [setting not given]” each time.

As to `CCn1ccnc1CN1CCCC(C(=O)c2cccc(C(F)(F)F)c2)C1` (stereo unspecified), the result in [1], in assay [2], in assay [3], in assay [4], in assay [5] and in assay [6] was inactive. Further, the outcome in [7], in assay [8], in [9], in assay [10], in assay [11] and in assay [12] was inactive. For the same molecule, the outcome in assay [13], in assay [14], in assay [15], in [16] and in [17] was inactive.

As for `CCOc1cccc(=NC2CCCCC2)c2c(C)[nH]c(C)c12`, the Tl flux remaining, % of negative control (hits give low values) in assay [18] was 46.5% (active). Also, the outcome in assay [19] and in assay [20] was inactive.

As to `CCCCN1C(=O)NC(=O)C2(Cc3c(nc4c(C)cccn4c3=O)N3CCc4ccccc4C32)C1=O` (stereo unspecified), the result in [1], in assay [2], in assay [3], in assay [5], in assay [6] and in assay [7] was inactive. The outcome in [8], in assay [9], in [11], in assay [13] and in assay [16] was inactive. Besides, the potentiation in assay [4] was 23% (active); in assay [15], 37.1% [hits give high values] (active). Moreover, the outcome in [10], in assay [12], in [14] and in assay [17] was “inactive [setting not given]” each time.

As to `O=[N+]([O-])c1ccc(N2CCNCC2)cc1N1CCCCCC1`, the result in [1], in assay [2], in [3], in assay [4], in assay [5] and in assay [6] was inactive. The outcome in [7], in [8], in assay [9], in [10], in assay [11] and in assay [12] was inactive. The outcome in [13], in assay [14], in [16] and in assay [17] was inactive. For the same molecule, in assay [15], the potentiation was 13.3% (active).

Source of the values: PubChem BioAssay.
